MEX-5 binding: C. elegans MEX-5 TCR-2 RNA binding activity. Q9XUB2. MEX-5/FITC-TCR2 RNA binding, fluorescence polarization; stronger effect = lower value. activity score (negative = inhibition of binding), % at 10 µM. hit rate 0.38% among 300,000. AID 1832;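 active means inhibition past about -25% in most replicates, and total fluorescence under double the plate's negative control median, limit read from the data; inconclusive means replicates evenly split on the limit, or fluorescence at least double controls; inactive means too little inhibition in most replicates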;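 further: 0% = DMSO and -100% = 5 µM competing unlabeled TCR2 RNA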
Bcl-xL primary: blocks human Bcl-xL binding to Bim BH3 peptide | AID 2129 | inhibition, % at 10.9 µM | Q07817 | GST-Bcl-xL / FITC-Bim BH3 peptide fluorescence polarization | hit rate 0.7% among 320,000;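 active means inhibition above the mean of all tested compounds plus 3 SD, cutoff set per campaign, cut at about 30% in these data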;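 further: 0% = DMSO wells and 100% = unlabeled Bim-BH3 peptide competitor; inhibitors lower millipolarization by displacing the labeled peptide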
EBV gp42 block: EBV gp42 inhibition | Fluorescence polarization binding assay, mP read-out | AID 1085 | inhibition, % (tested at 21.74 µM) | hit rate 0.42% among 220,000; in the data active means inhibition above about 50%
eLon inh: E. coli protease La inhibition; AID 602123; P0A9M0; inhibition, % at 7.94 µM; hit rate 0.42% among 360,000; purified E. coli Lon protease, fluorescence polarization; in the data active means inhibition above about 13%, passing the limit was not always enough;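 further: 0% = enzyme with probe and DMSO and 100% = no enzyme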
Target sequence (P0A9M0 whole entry, looked up): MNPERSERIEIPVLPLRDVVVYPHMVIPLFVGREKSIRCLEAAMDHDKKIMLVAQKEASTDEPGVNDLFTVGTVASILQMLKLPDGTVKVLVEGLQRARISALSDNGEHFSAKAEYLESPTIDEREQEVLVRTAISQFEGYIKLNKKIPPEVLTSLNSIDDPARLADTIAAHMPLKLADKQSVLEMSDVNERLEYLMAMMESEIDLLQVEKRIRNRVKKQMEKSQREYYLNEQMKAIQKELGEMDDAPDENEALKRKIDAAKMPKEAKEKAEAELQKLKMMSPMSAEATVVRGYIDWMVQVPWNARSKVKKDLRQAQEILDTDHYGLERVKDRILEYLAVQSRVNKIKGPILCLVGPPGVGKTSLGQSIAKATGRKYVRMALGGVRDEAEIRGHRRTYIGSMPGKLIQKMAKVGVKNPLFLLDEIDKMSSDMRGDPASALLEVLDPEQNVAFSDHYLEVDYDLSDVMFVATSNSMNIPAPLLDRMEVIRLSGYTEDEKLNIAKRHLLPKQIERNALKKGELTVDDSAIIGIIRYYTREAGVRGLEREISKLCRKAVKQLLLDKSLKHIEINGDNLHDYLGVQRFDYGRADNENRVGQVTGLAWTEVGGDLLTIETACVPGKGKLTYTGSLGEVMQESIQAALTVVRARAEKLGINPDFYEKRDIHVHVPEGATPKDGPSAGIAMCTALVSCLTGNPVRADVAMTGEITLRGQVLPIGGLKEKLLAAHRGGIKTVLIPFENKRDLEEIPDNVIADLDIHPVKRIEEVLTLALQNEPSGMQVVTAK
GLD-1 TGE inh: GLD-1-TGE RNA interaction inhibition (C. elegans); purified GLD-1 + fluorescein TGE RNA, fluorescence polarization; inhibition, % at 5.96 µM; hit rate 0.44% among 320,000;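 active means percent inhibition above a per-plate cutoff, the plate mean of test compounds plus 3 SD, cut at about 30% in these data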;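 further: 0% = DMSO wells with GLD-1 and probe and 100% = wells lacking GLD-1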
MCL1-BIM inh: disrupts human MCL1 binding to BIM-BH3 peptide; AID 2057; hit rate 0.68% among 320,000; Q07820; GST-MCL1 / FITC-Bim-BH3 fluorescence polarization; inhibition, % at 10.9 µM;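 active means inhibition above the mean inhibition of all tested compounds plus 3 SD, set per campaign, cut at about 40% in these data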;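 further: 0% = DMSO wells and 100% = unlabeled Bim-BH3 peptide control; higher means more loss of mP so more displacement of Bim peptide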
eLon confirm: E. coli Lon inhibition confirmation; shares compounds with eLon inh; purified E. coli Lon, fluorescence polarization; inhibition, % at 7.94 µM; hit rate 31% among 1,400; in the data active means inhibition above about 16%;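 further: 0% = enzyme with probe and DMSO and 100% = no enzyme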
* marks the source's active call; other numbers are inactive results; i = inactive; ? = inconclusive; nt = no result shown; + = active, no number. Compounds with a hit are over-represented: about 1.5% of the library has one in this group of screens.

SMILES | MEX-5 binding | Bcl-xL primary | EBV gp42 block | eLon inh | GLD-1 TGE inh | MCL1-BIM inh | eLon confirm
CN(C)CCCN1C(=O)c2cccc3c(Br)ccc(c23)C1=O | ? | 35* | 77* | 31* | 22 | 39 | 68*
CCOC(=O)N1CCN(C(=O)CSc2ccc3nnc(-c4ccncc4)n3n2)CC1 | 0 | 7 | -12 | 24* | 3 | 11 | 3
COc1cc(Br)c(Br)c(Br)c1N | 3 | 2 | -6 | 3 | 5 | 1 | nt
CC(C)C(NC(=O)/C(=C\c1ccco1)NC(=O)c1ccco1)C(=O)O (stereo not given) | -2 | 13 | nt | -2 | 13 | 8 | nt
COC(=O)CCC(=O)OC1(C)C(=O)C=C2C=C(C3CC3)N(C(CO)CO)C=C2C1=O (stereo not given) | 2 | 10 | -18 | 27* | 9 | 9 | 7
Cc1cc[n+](-c2nc3ccccc3nc2[N-]S(=O)(=O)c2ccccc2)cc1 | 0 | 17 | 12 | 2 | 12 | 17 | nt
O=C(NNC(=O)c1ccc(NC(=O)c2ccccc2)cc1)c1ccccc1 | -2 | 2 | -14 | 2 | 7 | 1 | nt
Cc1ccc[n+](CC(=O)c2ccc(Br)cc2)c1 | -1 | nt | nt | -8 | nt | nt | nt
CCCNC(=O)c1ccc2c(=O)c(O)c(-c3ccc(F)cc3)[nH]c2c1 | -90* | 6 | -15 | 163* | 8 | 2 | 100*
Oc1ccccc1C=Nc1cccc2ccccc12 | 1 | 12 | nt | 2 | 5 | 10 | nt
CCN(CC(=O)NCc1cccs1)C(=O)c1ccc(S(=O)(=O)Nc2cccc(C)c2C)cc1 | 1 | 2 | nt | + | 6 | 4 | -17
COC(=O)[C@H](CC(C)C)NC(=O)Cn1cnc2c(SC)nc(N)nc21 | nt | nt | nt | 12* | 9 | nt | 2
CCCCOC(=O)C(C#N)c1nc2ccccc2nc1N1CCOCC1 (stereo not given) | -2 | -1 | -5 | -9 | 4 | -6 | nt
Cc1ccc(NC(=O)CSCC#N)cc1Cl | 3 | -2 | 3 | 2 | 1 | 0 | nt
CN(C)Cc1csc(NC(=O)Nc2ccccc2Oc2ccccc2)n1 | nt | nt | nt | 86* | nt | nt | 6
O=C(O)CCC1(C(=O)O)OCCc2ccccc21 (stereo not given) | 0 | 3 | 16 | 17* | 1 | -2 | -2
COc1cc(C(=O)OCC(=O)Nc2ccccc2C(=O)NC2CC2)c([N+](=O)[O-])cc1OC | nt | -1 | nt | 35* | -8 | -1 | -37
O=C(NCCCN1CCCC1)Nc1ccccc1[N+](=O)[O-] | -1 | 1 | nt | 16* | -3 | 8 | 9
O=C(Nc1c[nH]c(=O)[nH]c1=O)c1ccccc1Br | 3 | 7 | nt | 3 | 0 | -3 | nt
O=C(Nc1ccc(Cl)c(Cl)c1)c1ccc(Cn2c(=O)[nH]c3ccsc3c2=O)cc1 | -2 | 2 | -12 | 27* | 0 | 5 | 15
COc1ccc(C(=O)OCC(=O)Nc2ccc(F)c(F)c2)cc1OC | 1 | 10 | -9 | 14* | -1 | 2 | -4
CCN1C=C(Cc2ccccc2C)C2=C(C1)C(c1ccccc1C)C(C#N)=C(N)O2 (stereo not given) | 5 | 11 | 13 | -16 | 25 | 12 | nt
COc1cc(/C=C/CN2CCC(C(=O)NC(c3ccc(F)cc3)c3ccc4ccccc4n3)CC2)ccc1OC(C)=O (stereo not given) | nt | nt | nt | 26* | nt | nt | 1
Oc1ccc(/C=N/Nc2ccnc3cc(Cl)ccc23)cc1O | -4 | 0 | 10 | 1 | -7 | -7 | nt
Cc1cc(C(O)c2ncc(-c3cccc4ccccc34)[nH]2)ccc1F (stereo not given) | nt | nt | nt | 8 | nt | nt | nt
SMILES | MEX-5 binding | Bcl-xL primary | EBV gp42 block | eLon inh | GLD-1 TGE inh | MCL1-BIM inh | eLon confirm
CNC(=O)CSc1nc2cccnc2n1-c1ccc(F)cc1 | 2 | nt | nt | 28* | nt | nt | -11
C[C@@]12CCC3[C@@](CCC4[C@@]3(C)CCC[C@@]4(C)C(=O)N3CCCCC3)(CC1=O)C2 (stereo not given in full) | nt | 2 | nt | 28* | 8 | 0 | 7
Clc1ccc(N=NN2CCOCC2)cc1 | 0 | 7 | -10 | 19* | 5 | 7 | 4
Cc1ccc(C(C)C)c(OCC(=O)NN=C2CCCC(=O)C2)c1 | nt | nt | nt | 43* | 5 | nt | -29
Cc1cc(C)c(NC(=O)C(C)N2CCCCCC2)c(C)c1 (stereo not given) | -3 | 2 | nt | 71* | 9 | -2 | -5
Cc1ccc(CCNC(=O)CS(=O)Cc2nc(-c3ccccc3Cl)oc2C)cc1 (stereo not given) | 2 | 7 | nt | 7 | 4 | 3 | nt
COc1ccc(CCNC(=O)C(=O)N2CCCC2)cc1OC | 0 | 9 | 12 | -4 | 1 | 8 | nt
C=CC[C@H](CC(=O)N(CCO)Cc1ccccc1)C(=O)N[C@@H](COC(=O)[C@@H](CC=C)CC(=O)OC(C)(C)C)Cc1c[nH]c2ccccc12 | nt | nt | nt | 21* | 2 | nt | 8
CCCCC1=CC2=CC(=O)C(C)(OC(=O)CC)C(=O)C2=CN1c1ccc(OC)cc1 (stereo not given) | -3 | 10 | -6 | 5 | 12 | 4 | nt
CCn1c(Cc2ccccc2)nnc1SCC(=O)Nc1ccc(N)cc1 | 0 | -3 | -16 | -8 | -2 | -1 | nt
CCOCCn1cnc2sc(C(=O)NCC(=O)OCC)c(C)c2c1=O | 2 | 7 | -12 | 15* | -1 | 8 | -4
Nc1ccccc1C(=O)NN=Cc1cccnc1 | nt | nt | nt | 21* | nt | nt | -10
COc1ccc(Cn2nnnc2CN(Cc2cc3ccc(C)cc3[nH]c2=O)C2CCCC2)cc1 | -1 | 0 | -1 | -10 | 1 | 0 | nt
COC(=O)c1cn(CC(=O)NC2CCCCC2)c2ccccc12 | -4 | -2 | 6 | -5 | 2 | -3 | nt
O=C(N/N=C/c1ccccc1)c1ccc(NC(=O)c2ccc(F)cc2)cc1 | -1 | 3 | nt | 2 | 2 | 6 | nt
CC(=O)N(C(C)=O)N1C(=O)c2cccc3c(N4CCOCC4)ccc(c23)C1=O | ? | 43* | -22 | 39* | 33* | 28 | 21*
O=C(O)/C=C\C(=O)NC1CCCCC1 | -2 | 1 | -3 | 28* | 4 | 1 | 8
Cn1c(CNc2ccc(Cl)cc2)nnc1SCc1ccccc1 | -1 | 4 | -9 | + | -1 | 7 | 2
N#Cc1ccsc1NC(=O)CSc1nncs1 | nt | nt | nt | 28* | 71* | nt | 31*
Cc1ccc(C)c(N(CC(=O)NCc2ccco2)C(=O)CNS(=O)(=O)c2ccccc2)c1 | 0 | 6 | nt | 5 | -1 | 2 | nt
Cc1cc(C(=O)NNC(=O)c2cccc([N+](=O)[O-])c2)n[nH]1 | nt | 0 | nt | 4 | -1 | 10 | nt
CCCCOc1ccc(CNn2c(C)nc3ccccc3c2=O)cc1 | -5 | -5 | -3 | -3 | 7 | 1 | nt
O=C(COc1ccc(F)cc1Cl)Nc1ccc(N2CCOCC2)cc1N1CCOCC1 | -1 | -1 | nt | 16* | 1 | -3 | 0
Cc1ccc(Sc2ccc([N+](=O)[O-])cc2[N+](=O)[O-])nc1 | 2 | 3 | -8 | -2 | -1 | 1 | nt
COc1ccc2nc(N3C(=O)C(O)=C(C(=O)c4ccco4)C3c3ccc(C)o3)sc2c1 (stereo not given) | nt | nt | nt | -12 | nt | nt | nt
CCN(C(=O)c1c(C)cc(=O)oc1C)c1ccc2c(c1)OCO2 | -1 | 1 | -2 | -6 | 5 | -2 | nt
